From the supplement of paper PMC8007513
Counter-ions that a name gives are not always drawn. ± gives the standard error. In all, about 1,300 compounds went through this assay and about 130 (10%) showed an effect of 50% or more. Shown is part of a subset that was picked to be rich in strong results.

Tested on: Trichoderma virens ATCC 9645
Experiment: growth yield (OD600) with compound + IPBC relative to untreated control; higher = less growth inhibition
Conditions: compound concentration: 100 uM, IPBC concentration: 200 ng/ml
How it was run: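 Library compounds (100 μM final), with or without a co-applied biocide (200 ng ml^−1), were added to 100 μl aliquots of Trichoderma virens ATCC 9645 spores at 15,000 spores ml^−1 in potato dextrose broth. Cultures were grown at 30 °C in 96-well plates, and OD600 was measured at 40 h and 72 h. Each growth value is a mean of duplicate screens, expressed relative to the control with neither agent.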

| Structure (SMILES) | growth yield (40 h) [%] | growth yield (72 h) [%] |
| --- | --- | --- |
| O=C(c1ccc(F)cc1)C1CCN(CCn2c(=O)[nH]c3ccccc3c2=O)CC1 [Ketanserin tartrate hydrate] + CCCCNC(=O)OCC#CI [3-iodo-2-propynyl butylcarbamate (IPBC)] | 98.5 ± 8.3 | 101 ± 3.2 |
| N#Cc1cc(NC(=O)C(=O)O)c(Cl)c(NC(=O)C(=O)O)c1 [Lodoxamide] + CCCCNC(=O)OCC#CI [3-iodo-2-propynyl butylcarbamate (IPBC)] | 114 ± 10 | 109 ± 12 |
| Cc1cc(O)c(C(=O)N[C@@H](C(=O)N[C@@H]2C(=O)N3C(C(=O)O)=C(CSc4nnnn4C)CS[C@H]23)c2ccc(O)cc2)cn1 [Cefpiramide] + CCCCNC(=O)OCC#CI [3-iodo-2-propynyl butylcarbamate (IPBC)] | 89.4 ± 2.7 | 90.9 ± 1.4 |
| COC(=O)Nc1nc2cc(C(=O)c3ccccc3)ccc2[nH]1 [Mebendazole] + CCCCNC(=O)OCC#CI [3-iodo-2-propynyl butylcarbamate (IPBC)] | 68 ± 1.9 | 89.36 ± 0.63 |
| CCC[C@H](N[C@@H](C)C(=O)N1[C@H](C(=O)O)C[C@@H]2CCCC[C@@H]21)C(=O)OCC [Perindopril] + CCCCNC(=O)OCC#CI [3-iodo-2-propynyl butylcarbamate (IPBC)] | 98.8 ± 5.1 | 97.5 ± 3.1 |
| NC[C@H]1CC[C@H](C(=O)O)CC1 [Tranexamic acid] + CCCCNC(=O)OCC#CI [3-iodo-2-propynyl butylcarbamate (IPBC)] | 100 ± 3.8 | 104 ± 1.1 |
| COC(=O)Nc1nc2cc([S+]([O-])c3ccccc3)ccc2[nH]1 (centres undefined) [Oxfendazol] + CCCCNC(=O)OCC#CI [3-iodo-2-propynyl butylcarbamate (IPBC)] | 93.4 ± 6.3 | 98.2 ± 4.2 |
| CN(C)C/C=C(/c1ccc(Br)cc1)c1cccnc1 [Zimelidine dihydrochloride monohydrate] + CCCCNC(=O)OCC#CI [3-iodo-2-propynyl butylcarbamate (IPBC)] | 77.8 ± 0.95 | 93.5 ± 2.1 |
| CCCCc1ccc2[nH]c(NC(=O)OC)nc2c1 [Parbendazole] + CCCCNC(=O)OCC#CI [3-iodo-2-propynyl butylcarbamate (IPBC)] | 27 ± 4.1 | 80.2 ± 2.2 |
| CCN(CC)CCOC(=O)C(Cc1cccc2ccccc12)CC1CCCO1 (centres undefined) [Nafronyl oxalate] + CCCCNC(=O)OCC#CI [3-iodo-2-propynyl butylcarbamate (IPBC)] | 71.5 ± 1.3 | 87.36 ± 0.1 |
| Cc1ccccc1C(=O)Nc1ccc(C(=O)N2CCCC(O)c3cc(Cl)ccc32)c(C)c1 (centres undefined) [Tolvaptan] + CCCCNC(=O)OCC#CI [3-iodo-2-propynyl butylcarbamate (IPBC)] | 107 ± 2.5 | 107.1 ± 0.94 |
| CCCOc1ccc2[nH]c(NC(=O)OC)nc2c1 [Oxibendazol] + CCCCNC(=O)OCC#CI [3-iodo-2-propynyl butylcarbamate (IPBC)] | 44.6 ± 2.1 | 85 ± 4.8 |
| CC(C)CC(N(C)C)C1(c2ccc(Cl)cc2)CCC1 (centres undefined) [Sibutramine hydrochloride] + CCCCNC(=O)OCC#CI [3-iodo-2-propynyl butylcarbamate (IPBC)] | 76.7 ± 0.79 | 90.82 ± 0.42 |
| COC(=O)Nc1nc2cc(C(=O)c3ccc(F)cc3)ccc2[nH]1 [Flubendazol] + CCCCNC(=O)OCC#CI [3-iodo-2-propynyl butylcarbamate (IPBC)] | 86.4 ± 5.4 | 91.1 ± 4.9 |
| Cc1ncc(CO)c(CO)c1O [Pyridoxine hydrochloride] + CCCCNC(=O)OCC#CI [3-iodo-2-propynyl butylcarbamate (IPBC)] | 79.58 ± 0.79 | 85.7 ± 2.2 |
| CO[C@H]1/C=C/O[C@@]2(C)Oc3c(C)c(O)c4c(O)c(c(/C=N/N5CCN(C6CCCC6)CC5)c(O)c4c3C2=O)NC(=O)/C(C)=C\C=C\[C@H](C)[C@H](O)[C@@H](C)[C@@H](O)[C@@H](C)[C@H](OC(C)=O)[C@@H]1C [Rifapentine] + CCCCNC(=O)OCC#CI [3-iodo-2-propynyl butylcarbamate (IPBC)] | 90.2 ± 0.95 | 94.5 ± 2.6 |
| CCn1cc(C(=O)O)c(=O)c2ccc(C)nc21 [Nalidixic acid sodium salt] + CCCCNC(=O)OCC#CI [3-iodo-2-propynyl butylcarbamate (IPBC)] | 49.2 ± 1.6 | 100 ± 2.1 |
| CCn1cc(C(=O)O)c(=O)c2cnc(N3CCNCC3)nc21 [Pipemidic acid] + CCCCNC(=O)OCC#CI [3-iodo-2-propynyl butylcarbamate (IPBC)] | 85.1 ± 3.2 | 90.1 ± 3 |
| O=C1c2c(O)cccc2Cc2cccc(O)c21 [Anthralin] + CCCCNC(=O)OCC#CI [3-iodo-2-propynyl butylcarbamate (IPBC)] | 71.8 ± 3.8 | 82.4 ± 1.3 |

| Structure (SMILES) | growth yield (40 h) [%] | growth yield (72 h) [%] |
| --- | --- | --- |
| CCNC(=O)CCC/C=C\C[C@@H]1[C@@H](/C=C/[C@@H](O)CCc2ccccc2)[C@H](O)C[C@@H]1O [Bimatoprost] + CCCCNC(=O)OCC#CI [3-iodo-2-propynyl butylcarbamate (IPBC)] | 94.5 ± 5.6 | 95.4 ± 4.2 |
| C[N+]1(C)CCC(OC(=O)C(O)(c2ccccc2)C2CCCC2)C1 (centres undefined) [Glycopyrrolate] + CCCCNC(=O)OCC#CI [3-iodo-2-propynyl butylcarbamate (IPBC)] | 101 ± 14 | 98.7 ± 8.1 |
| CCOC(=O)OC(C)OC(=O)[C@@H]1N2C(=O)[C@@H](NC(=O)[C@H](N)c3ccccc3)[C@H]2SC1(C)C (some centres undefined) [Bacampicillin hydrochloride] + CCCCNC(=O)OCC#CI [3-iodo-2-propynyl butylcarbamate (IPBC)] | 89.1 ± 7.5 | 92.3 ± 3.8 |
| CN(C)[C@@H]1C(O)=C(C(N)=O)C(=O)[C@@]2(O)C(O)=C3C(=O)c4c(O)cccc4[C@@](C)(O)[C@H]3C[C@@H]12 [Tetracycline hydrochloride] + CCCCNC(=O)OCC#CI [3-iodo-2-propynyl butylcarbamate (IPBC)] | 99.3 ± 11 | 96.9 ± 6.3 |
| COC(=O)C1=C(C#N)NC(C)=C(C(=O)OC(C)C)C1c1cccc([N+](=O)[O-])c1 (centres undefined) [Nilvadipine] + CCCCNC(=O)OCC#CI [3-iodo-2-propynyl butylcarbamate (IPBC)] | 107.2 ± 0.16 | 102 ± 2.5 |
| CCn1cc(C(=O)O)c(=O)c2cnc(N3CCCC3)nc21 [Piromidic acid] + CCCCNC(=O)OCC#CI [3-iodo-2-propynyl butylcarbamate (IPBC)] | 99.9 ± 14 | 99.5 ± 5.3 |
| C=C[C@H]1CN2CC[C@H]1C[C@@H]2[C@@H](O)c1ccnc2ccc(OC)cc12 [Quinidine hydrochloride monohydrate] + CCCCNC(=O)OCC#CI [3-iodo-2-propynyl butylcarbamate (IPBC)] | 77.7 ± 7.5 | 89.8 ± 6.3 |
| CCN(CC)CC#CCOC(=O)C(O)(c1ccccc1)C1CCCCC1 (centres undefined) [Oxybutynin chloride] + CCCCNC(=O)OCC#CI [3-iodo-2-propynyl butylcarbamate (IPBC)] | 74.18 ± 0.16 | 88.52 ± 0.63 |
| O=C1c2c(O)ccc(O)c2C(=O)c2c(NCCNCCO)ccc(NCCNCCO)c21 [Mitoxantrone dihydrochloride] + CCCCNC(=O)OCC#CI [3-iodo-2-propynyl butylcarbamate (IPBC)] | 1.27 ± 1.3 | 0 |
| CCC1(c2ccccc2)NC(=O)N(C)C1=O (centres undefined) [Mephenytoin] + CCCCNC(=O)OCC#CI [3-iodo-2-propynyl butylcarbamate (IPBC)] | 88.5 ± 2.4 | 100 ± 9.9 |
| CCCSc1ccc2[nH]c(NC(=O)OC)nc2c1 [Albendazole] + CCCCNC(=O)OCC#CI [3-iodo-2-propynyl butylcarbamate (IPBC)] | 87.7 ± 8.9 | 99.7 ± 2.8 |
| CN(C)[C@@H]1C(O)=C(C(N)=O)C(=O)[C@@]2(O)C(O)=C3C(=O)c4c(O)ccc(Cl)c4[C@@H](O)[C@H]3C[C@@H]12 [Demeclocycline hydrochloride] + CCCCNC(=O)OCC#CI [3-iodo-2-propynyl butylcarbamate (IPBC)] | 68.8 ± 2.4 | 76.1 ± 1.1 |
| Cc1nc2n(c(=O)c1CCN1CCC(c3noc4cc(F)ccc34)CC1)CCCC2O (centres undefined) [Paliperidone] + CCCCNC(=O)OCC#CI [3-iodo-2-propynyl butylcarbamate (IPBC)] | 82.28 ± 0.32 | 90.09 ± 0.32 |
| O=C1c2cccc(O)c2C(=O)c2c(O)cccc21 [1,8-Dihydroxyanthraquinone] + CCCCNC(=O)OCC#CI [3-iodo-2-propynyl butylcarbamate (IPBC)] | 55.12 ± 0.16 | 77.2 ± 1.9 |
| Nc1c(Br)cc(Br)cc1CN[C@H]1CC[C@H](O)CC1 [Ambroxol hydrochloride] + CCCCNC(=O)OCC#CI [3-iodo-2-propynyl butylcarbamate (IPBC)] | 73.2 ± 2.1 | 88.9 ± 2.5 |
| CNCCC=C1c2ccccc2CCc2ccccc21 [Nortriptyline hydrochloride] + CCCCNC(=O)OCC#CI [3-iodo-2-propynyl butylcarbamate (IPBC)] | 70.5 ± 2.2 | 94.28 ± 0.73 |
| CN1CCCC(CC2c3ccccc3Sc3ccccc32)C1 (centres undefined) [Metixene hydrochloride] + CCCCNC(=O)OCC#CI [3-iodo-2-propynyl butylcarbamate (IPBC)] | 48.9 ± 2.2 | 85.3 ± 2 |
| C=C(NC(=O)C(=C)NC(=O)c1csc(C2=N[C@@H]3c4csc(n4)[C@H]4NC(=O)c5csc(n5)[C@H]([C@](C)(O)[C@@H](C)O)NC(=O)[C@H]5CSC(=N5)/C(=C/C)NC(=O)[C@H]([C@@H](C)O)NC(=O)c5csc(n5)[C@]3(CC2)NC(=O)[C@H](C)NC(=O)C(=C)NC(=O)[C@H](C)NC(=O)[C@H]([C@@H](C)CC)N[C@@H]2C=Cc3c([C@H](C)O)cc(nc3[C@H]2O)C(=O)O[C@@H]4C)n1)C(N)=O [Thiostrepton] + CCCCNC(=O)OCC#CI [3-iodo-2-propynyl butylcarbamate (IPBC)] | 101 ± 2.5 | 100 ± 1.6 |
